Mtb bLac sens – beta-lactam sensitization of Mtb H37Rv, H37Rv | inhibition, % at 25 µM | M. tuberculosis H37Rv growth with meropenem, percent inhibition | actives 0.27% (n = 330,000); call rule not given here;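 further: growth measured after seven days incubation then overnight dye step; 0% = bacteria only wells and 100% = bacteria with antibiotic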
UGM FP inh – M. tuberculosis UGM enzyme inhibitors, primary screen, biochemical, fluorescence polarization, single point. inhibition, % at 10 µM. purified UGM, fluorescence polarization probe displacement. actives 0.06% (n = 320,000). UDP-galactopyranose mutase (Mycobacterium tuberculosis (strain ATCC 25618 / H37Rv)), …; in the data active means inhibition above about 10%, passing the limit was not always enough
RecA splice inh – Mtb RecA intein splicing inhibitors, primary screen, biochemical, fluorescence, HTS; cell-free RecA intein splicing; inhibition, % (concentration not given with the values); actives 0.75% (n = 290,000); in the data active means inhibition above about 30%;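 further: 0% = vehicle wells and 100% = reference inhibitor control wells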
Mtb FBA inh – Mtb FBA enzyme inhibitors, primary screen, biochemical, fluorescence, strain H37Rv. purified M. tuberculosis FBA, fluorescence read-out. inhibition, % at 1 µM. actives 2.3% (n = 360,000). AID 588726, 2011;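 further: 0% = vehicle and 100% = reference inhibitor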
Target sequence (P9WQA3 whole entry, looked up): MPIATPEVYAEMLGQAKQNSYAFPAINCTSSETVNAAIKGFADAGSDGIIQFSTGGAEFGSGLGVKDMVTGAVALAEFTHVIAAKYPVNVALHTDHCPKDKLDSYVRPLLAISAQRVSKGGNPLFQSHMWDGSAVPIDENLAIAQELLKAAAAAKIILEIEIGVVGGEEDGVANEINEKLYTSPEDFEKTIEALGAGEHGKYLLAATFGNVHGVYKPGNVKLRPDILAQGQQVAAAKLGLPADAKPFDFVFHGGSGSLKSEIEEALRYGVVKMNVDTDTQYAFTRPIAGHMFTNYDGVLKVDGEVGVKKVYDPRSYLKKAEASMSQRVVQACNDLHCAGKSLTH
Rv3671c inh – Rv3671c serine protease inhibitors, primary screen, biochemical, fluorescence polarization, M. tuberculosis H37Rv. actives 0.048% (n = 320,000). P9WHR9. AID 2606, 2010. inhibition, % at 5.96 µM; in the data active means inhibition above about 38%;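 further: extracellular domain of Rv3671c used as enzyme; 0% = enzyme with DMSO and 100% = no enzyme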
GDH-TPI counter-1 – GDH-TPI coupling enzyme inhibitors, primary screen, artefact control for M. tuberculosis FBA inhibitor project, biochemical, absorbance, full deck; GDH-TPI coupled enzyme counterscreen, NADH absorbance; inhibition, % at 4.8 µM; actives 1.2% (n = 360,000); AID 588335, 2011; in the data active means inhibition above about 30%;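 further: 0% = DMSO wells and 100% = wells lacking the enzyme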
Mtb FBA confirm – M. tuberculosis aldolase blockers, biochemical, fluorescence, strain H37Rv, confirmation | shares compounds with Mtb FBA inh | purified M. tuberculosis FBA, fluorescence read-out | inhibition, % at 1 µM | AID 651616, 2012 | actives 78% (n = 5,600);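 further: 0% = vehicle wells and 100% = reference inhibitor wells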
GDH-TPI counter-2 – GDH-TPI coupling enzyme inhibitors, artefact control for M. tuberculosis FBA inhibitor project, biochemical, fluorescence, high throughput; shares compounds with Mtb FBA inh; GDH-TPI coupled enzyme counterscreen; inhibition, % at 1 µM; actives 81% (n = 5,600); AID 652141, 2013; in the data active means inhibition above about 10%
The depositor's hits bear a star; . = no result given; + = active, no number. Sampled rows, rich in hits. Any-hit rate of the full collection: about 4%. Unless noted, no stated cut-off is given here; in the data, active means inhibition above about 27%; inactive means the rest.

SMILES	Mtb bLac sens	UGM FP inh	RecA splice inh	Mtb FBA inh	Rv3671c inh	GDH-TPI counter-1	Mtb FBA confirm	GDH-TPI counter-2
O=c1cc(C(F)(F)F)c2sc(N3CCCCC3)nc2[nH]1	.	-1.7	-103.4	86.0*	1.1	19.6	162.0*	124.8*
CCOc1cc(C2C3=C(CCCC3=O)N(CCC(=O)O)C3=C2C(=O)CCC3)ccc1OS(=O)(=O)c1ccc(C)cc1	4.4	2.2	-374.6	79.0*	-11.9	8.6	82.9*	72.0*
CCCCc1cc(=O)oc2cc(C)cc(OCC(=O)N3CCC(C(N)=O)CC3)c12	-6.7	2.6	0.2	18.4	1.3	10.8	.	.
CCOc1ccc(-c2nc3ccccc3c(=O)o2)cc1	93.3	-0.8	2.4	0.3	-2.3	8.2	.	.
O=C(O)Cc1ccc2c(c1)N(S(=O)(=O)c1cccs1)CC(C(=O)O)O2 (stereo not given)	-7.0	-1.4	-2.3	-0.3	3.6	-2.0	.	.
CC(C)Oc1cccc(-c2cc(C(=O)NC(=S)N(C)c3ccccc3C(=O)O)c3ccccc3n2)c1	11.1	3.1	5.0	42.3*	-3.5	12.8	5.4	-4.2
O=C(CN1C(=O)c2cccc3cccc(c23)C1=O)N1CCCCCC1	-5.0	2.8	-0.6	33.0*	4.3	26.8	96.1*	85.3*
Cc1oc(C(=O)O)cc1COc1ccc2c3c(c(=O)oc2c1)CCC3	0.3	-0.1	-1.6	38.1*	1.4	26.6	55.3*	44.1*
CNC(=O)c1cc2cc(OC)ccc2oc1=O	1.6	-1.1	-28.1	58.6*	0.5	-1.3	13.6	-3.8
CCCc1cc(=O)oc2c(C)c(OCC(=O)N3CCC(C(=O)O)(c4ccccc4)CC3)ccc12	-0.4	-0.2	12.8	31.9*	-1.2	8.3	102.9*	90.6*
Cn1ccc2c(-c3ccc4[nH]ccc4c3)cc3c(c21)C1CCC3O1 (stereo not given)	.	.	.	47.4*	.	.	57.0*	38.5*
Cc1cc(OCC(=O)Nc2ccc(CN3CCOCC3)cc2)c2c(C)cc(=O)oc2c1	8.4	0.3	0.1	77.5*	-5.4	-1.5	51.5*	33.5*
CN(CC(=O)Nc1cccc(F)c1)C(=O)CN1C(=O)C2CC=CCC2C1=O (stereo not given)	-0.2	.	-0.4	-1.7	4.4	-1.1	.	.
O=C(N/N=C/c1sc(N2CCOCC2)nc1-c1ccccc1)c1ccccc1O	6.6	-1.2	0.9	-0.7	8.5	12.3	.	.
OC(c1cccc(Cl)c1)c1nc(-c2cnc3ccccc3c2)cs1 (stereo not given)	.	.	.	3.7	.	15.9	.	.
CN(Cc1ccccc1)C(=O)c1cccc(NC(=O)Cc2cccc(NC(=O)C3CCN(C(=O)C4CCC4)CC3)c2)c1	.	.	.	-1.7	.	2.1	.	.
O=C(CCCN1C(=O)/C(=C/c2cccs2)SC1=S)Nc1cccc(O)c1	8.1	2.2	8.4	-4.2	-10.2	-10.1	.	.
CCOC(=O)N1CCC(N2CCCC(C(=O)c3cc(C)c(OC)c(C)c3)C2)CC1 (stereo not given)	-4.0	-2.0	-2.1	0.2	4.8	-5.9	.	.
COc1ccc(OC)c(/C=N/NC(=O)Cc2nc3ccccc3[nH]2)c1	-1.6	0.3	4.5	73.8*	-115.4	14.0	50.8*	30.4*
CC(=O)n1cc(CO)c2ccccc21	-7.8	-1.4	.	7.1	-7.7	16.7	.	.
CCN1C(=O)/C(=C/c2ccc3c(c2)CCN3CCCCl)C(=O)NC1=S	3.3	-1.0	1.7	2.6	-2.7	9.9	.	.
Cc1cc(=O)oc2c(C)c(OC(=O)c3ccco3)ccc12	13.8	-0.2	-30.7	5.5	2.3	-4.8	.	.
N=c1c(S(=O)(=O)c2ccccc2)cc2c(=O)n3ccccc3nc2n1CC1CCCO1 (stereo not given)	2.2	-2.8	.	68.8*	7.8	15.7	+	+
CC(C)n1ncc2c(C(=O)NCCc3ccc(S(N)(=O)=O)cc3)cc(C3CC3)nc21	.	.	.	28.3*	.	-1.7	+	+
CCN(C(=S)NC(=O)c1ccco1)c1cccc2ccccc12	51.8	3.8	.	29.2*	-0.3	4.9	91.6*	72.6*
SMILES	Mtb bLac sens	UGM FP inh	RecA splice inh	Mtb FBA inh	Rv3671c inh	GDH-TPI counter-1	Mtb FBA confirm	GDH-TPI counter-2
CCOc1ccc(N(CC(=O)N2CCN(C(=O)CN(c3ccc(OCC)cc3)S(C)(=O)=O)CC2)S(C)(=O)=O)cc1	4.8	1.6	0.3	1.1	-1.5	8.6	.	.
COC(=O)C1C=CC(OC2OC(COC(C)=O)C(OC(C)=O)C(OC(C)=O)C2OC(C)=O)n2c(=O)n(-c3ccccc3)c(=O)n21 (stereo not given)	.	.	.	1.8	.	7.8	.	.
O=C(Nc1c2c(nn1-c1ccc(Cl)cc1)CS(=O)(=O)C2)C1CC1	-12.8	3.2	2.2	6.1	-1.7	5.2	.	.
COc1ccc(-c2nc3ccc(N4CCCC4)cc3c(=O)[nH]2)cc1OC	6.3	0.2	-5.7	27.0*	5.3	23.9	4.8	-7.2
C[C@@H]1CCCCO[C@H](CN(C)C(=O)Nc2ccc(C(F)(F)F)cc2)[C@@H](C)CN([C@H](C)CO)C(=O)c2cc(NC(=O)c3ccncc3)ccc2O1	.	.	.	-1.5	.	-7.1	.	.
CC(=O)Nc1ccc(-c2nc3cc(Cl)ccc3o2)cc1	-11.1	2.3	1.7	29.5*	-10.6	20.8	+	+
Cn1nc(C(C)(C)C)cc1N1C(=O)CCC1(C)C(=O)Nc1ccc2c(c1)OCCO2 (stereo not given)	.	.	.	1.0	.	.	.	.
COc1ccc(C2C(C#N)=C(N)OC3=C2C(=O)CC(C)(C)C3)cc1Cn1nc(C)c([N+](=O)[O-])c1C (stereo not given)	2.2	3.8	0.8	39.3*	-17.7	-3.9	54.1*	46.8*
CCCCn1c(-c2ccc(F)c(F)c2)nc2cc3[nH]c(=O)c(C(C)C)nc3cc21	56.8	-3.2	9.9	51.9*	-9.5	17.0	113.3*	92.1*
Nc1[nH]ncc1-c1ccc(F)cc1	89.1	-3.0	4.8	107.9*	5.5	10.9	9.6	-5.8
Cc1oc2c(CN3CCOCC3)c(O)ccc2c(=O)c1-c1ccc(Cl)cc1	-2.6	-2.9	-1.2	64.9*	-0.1	28.4	37.2*	22.3*
Cc1nn(-c2ccc(F)cc2F)c2c1-c1nc(N3CCCC3)ncc1CC2	89.2	-2.9	3.2	29.9*	-0.9	1.9	+	+
Cc1ccc(NC(=S)NNc2ccc(C(=O)O)cc2[N+](=O)[O-])cc1C	-2.0	0.5	-8.4	-2.4	17.4	15.1	.	.
C=CCN1C(=O)NC(=O)/C(=C/c2c(CCN(C)C(=O)c3ccccc3)cc3c(c2OC)OCO3)C1=O	0.9	6.8	-1.8	-1.4	-6.6	-5.9	.	.
CCOc1ccc(-c2cc3cc(OC)c(OC)cc3c(C)n2)cc1	11.0	-0.3	-0.5	27.5*	6.2	2.2	60.0*	43.5*
Cc1nnc(SCC(=O)NC(C)(C)C)n1NCc1ccc(N(C)C)cc1	4.6	-1.5	0.1	44.0*	5.3	8.6	60.2*	53.8*

Compound activity from PubChem BioAssay.
